Assay outcomes: PubChem BioAssay, Sanford-Burnham Center for Chemical Genomics
The list is not random: actives were taken first. Their share in the collection is about 4.1%.
NALP1 inh: NALP1 inhibition; S. cerevisiae NALP1/ASC/caspase-1 growth, X-gal OD620, 72 h; inhibition, % at 10 µM; 280,000 tested, 0.61% active; AID 2071; in the data active = inhibition mostly above about 24%, no sharp cut-off; inactive = mostly below about 32%
TIM10 inh: inhibits growth of TIM10 yeast strain; AID 463195; 330,000 tested, 1.4% active; S. cerevisiae TIM10 strain growth, BacTiter-Glo luminescence, 24 h; inhibition, % at 10 µM;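 active = inhibition of 40% or more at the single tested concentration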;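 note: wild-type TIM10 isogenic control strain grown at permissive 25 °C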
NLRP3 yeast inh: NALP3 inhibition in yeast; Yeast reconstituted NLRP3/ASC/caspase-1, beta-gal luminescence, 24 h; inhibition, % at 10 µM; 330,000 tested, 0.39% active;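 active = inhibition of 50% or more; inactive = inhibition below 50%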
tim10-1 inh: inhibits growth of tim10-1 mutant yeast; S. cerevisiae tim10-1 ts strain growth, BacTiter-Glo, 24 h; inhibition, % at 20 µM; 330,000 tested, 2.2% active;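 active = inhibition of at least 40%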;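 note: mutant grown at 25 °C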
tim23-1 inh: growth inhibitors of tim23-1 mutant yeast; S. cerevisiae tim23-1 growth, BacTiter-Glo luminescence, 24 h; inhibition, % at 20 µM; 330,000 tested, 1.3% active; AID 463212;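 active = growth inhibition of the mutant yeast at or above 50%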;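 note: temperature-sensitive mutant grown at 25 °C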
tim23-1 confirm: tim23-1 yeast growth inhibition, confirmed | shares compounds with tim23-1 inh | S. cerevisiae tim23-1 growth, BacTiter-Glo luminescence, 24 h | inhibition, % at 20 µM | 4,400 tested, 83% active | AID 463218;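 active = inhibition above about 39% in either of two replicate wells at 20 µM, limit read from the data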;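 note: temperature-sensitive tim23-1 mutant grown at 25 °C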
Each line names hits and unclear results; the compound was inactive in the other large screens (follow-up assays come after a bar, where shown).

Cc1ccc(S(=O)(=O)NCCC(=O)NNC(=O)c2ccccc2O)cc1C	none (no result: NALP1 inh)
CCN(CC)S(=O)(=O)c1ccc(OCC2CCCCO2)c([N+](=O)[O-])c1 (stereo unspecified)	none
Cn1cccc1Cc1nnc(SCC(=O)N2CCc3ccccc32)n1-c1ccc(F)cc1	none
COCCNc1c2c(nc3c(-c4ccccc4)c(C)nn13)CCCC2	tim23-1 inh 50 | tim23-1 confirm inactive
Cc1ccc(-c2ccc(C3C(C#N)=C(N)Oc4n[nH]c(C)c43)o2)cc1 (stereo unspecified)	tim23-1 inh 60 | tim23-1 confirm 46
O=C1N(c2ccccc2)C(c2ccccc2)C12CCCCC2 (stereo unspecified)	none (no result: NALP1 inh, NLRP3 yeast inh)
CCC(C)c1ccc(OCC(=O)Nc2ccc(CN3CCOCC3)cc2)cc1 (stereo unspecified)	none
COc1ccc(NC(=O)c2cc(S(=O)(=O)NCC3COc4ccccc4O3)ccc2F)cc1 (stereo unspecified)	tim23-1 inh 58 | tim23-1 confirm 65
CCSc1nnc(NC(=O)c2nn(C(C)C)c(=O)c3ccccc23)s1	tim23-1 inh 57 | tim23-1 confirm 37
O=C(COC(=O)c1ccc(NS(=O)(=O)c2cccs2)cc1)NCc1ccco1	none (no result: NALP1 inh)
CC(C)C(CO)NC(=O)CC(=O)NC(CO)C(C)C (stereo unspecified)	none
Oc1ccc(Cl)cc1CNCc1ccc(Cl)cc1	tim23-1 inh 60.2 (no result: NALP1 inh) | tim23-1 confirm 38.1
CCCCCCCN1CCC(=O)N([C@H](CO)CC(C)C)CC1	none
Cc1ccccc1COc1ccc(/C=C(\C#N)C(N)=O)cc1	none
CN(C)CCCN(C(=O)c1cc(-c2cccs2)nc2ccccc12)c1nc2c(F)cccc2s1	none
COc1ccccc1C(=O)C1CCCN(C(=O)Nc2ccccc2F)C1 (stereo unspecified)	none
Cc1cc(C)c(C(CC(=O)c2cccs2)C(C#N)C#N)c(C)c1 (stereo unspecified)	tim23-1 inh 52 | tim23-1 confirm inactive
O=c1oc(-c2ccc([N+](=O)[O-])cc2)nc2ccc(O)cc12	tim23-1 inh 52 | tim23-1 confirm 65
CCc1ccc(NC(=O)c2ccc3nc(N)sc3c2)cc1	NALP1 inh 40, tim23-1 inh 54 | tim23-1 confirm inactive
Cc1cc(N)n2nc(C)c(-c3ccc(Cl)cc3)c2n1	NALP1 inh 33, tim23-1 inh 63 | tim23-1 confirm 72
COc1ccc(NC(=S)NC2CC3CCC2C3)c(OC)c1 (stereo unspecified)	tim23-1 inh 63 | tim23-1 confirm inactive
CC(C)NC(=O)NC(=O)COC(=O)c1cccc(S(=O)(=O)N2CCCCC2)c1	none
[N-]=[N+]=NCC/C=C\C1NS(=O)(=O)OCC1O (stereo unspecified)	none
Cc1cccc(Oc2nc(-c3ccccn3)nc3ccccc23)c1	tim23-1 inh 51 | tim23-1 confirm 46
COc1cccc(Nc2nc(-c3sc(C)nc3C)cs2)c1	tim23-1 inh 55 | tim23-1 confirm 46
CCCCCOC(=O)Nc1nnc(CCCCC)s1	none
CC1(C)CC(=O)C(N=Nc2cccnc2)=C(O)C1	tim23-1 inh 52 (no result: NALP1 inh) | tim23-1 confirm inactive
COc1cccc(-c2ccc(=O)n(CC(=O)Nc3ccc(S(=O)(=O)NCC(C)C)cc3)n2)c1	none
Cc1cc(C)n(CC(=O)Nc2ccc3c(c2)OCO3)c(=O)c1C#N	none (no result: NALP1 inh)
O=c1c2ccc([N+](=O)[O-])cc2ncn1CCOc1ccc(Cl)cc1	tim23-1 inh 62 | tim23-1 confirm 65
CCN=C1S/C(=C\c2cn(C(C)=O)nc2-c2ccccc2)C(=O)N1CC	tim23-1 inh 53 | tim23-1 confirm 48
C(=C\c1ccccc1)/C=N/Nc1nc2ccccc2[nH]1	tim23-1 inh 51 | tim23-1 confirm 48
O=C(NC(=S)NC1CCCCC1)c1ccccc1	tim23-1 inh 62.4 | tim23-1 confirm 55.5
Clc1cc(-c2ccccc2)nc(-c2ccccc2)n1	none (no result: NALP1 inh)
N#C/C(=C\c1cccnc1)c1ccc([N+](=O)[O-])cc1	tim23-1 inh 55 | tim23-1 confirm inactive
COc1ccc(S(=O)(=O)NCC2CCC(C(=O)NCC(OC)OC)CC2)cc1 (stereo unspecified)	none
COc1cc(OC)cc(-c2cc3ccc(OC)cc3cn2)c1	tim23-1 inh 51 (no result: NALP1 inh) | tim23-1 confirm 55
CC(=O)c1ccccc1OC(=O)COc1ccc(Cl)cc1C	tim23-1 inh 54 | tim23-1 confirm 46
CC1=CC(=NOC(=O)/C=C/c2ccccc2)C=C(C)C1=O	tim23-1 inh 70 | tim23-1 confirm 53
COc1ccc(C2CC(c3cccs3)=NN2C(=O)CSc2nc(=O)n3cc(C)ccc3n2)cc1 (stereo unspecified)	none (no result: NALP1 inh)
CCOC(=O)c1cc(-c2ccccc2C)nn1CC1CC(c2cccnc2)=NO1 (stereo unspecified)	none (no result: NALP1 inh)
O=C(CN1CCOCC1)NN=C1CCCCCCCCCCC1	none
Brc1cccc(-c2n[nH]c(-c3ccccc3)n2)c1	NALP1 inh 29, tim23-1 inh 69 | tim23-1 confirm 48
COc1ccccc1N1CCN(c2cc(N3CCCC3)nc(C)n2)CC1	none
COc1ccc(N2CCN(C(=S)NC(=O)c3cccs3)CC2)c([N+](=O)[O-])c1	tim23-1 inh 53 | tim23-1 confirm 46
CC(=O)N(C)C(c1ccc(N(C)C)cc1)c1nnnn1-c1c(C)cccc1C (stereo unspecified)	none
CCOC(=O)CSc1c(-c2ccc(Cl)cc2)[nH]c2ccccc12	none
O=C1/C(=C/c2cccc(Br)c2)SC(=S)N1/N=C/c1cc([N+](=O)[O-])ccc1O	tim23-1 inh 82 (no result: NALP1 inh) | tim23-1 confirm inactive
CNS(=O)(=O)c1cc(OC)c(OC)cc1CC(=O)OC	none
CCOC(=O)C1CCN(S(=O)(=O)c2c(Cl)ccc3nonc23)CC1	tim23-1 inh 65 | tim23-1 confirm 60
CC1=C(C#N)c2nc(N)c(C#N)c(C)c2/C1=C\c1ccc(-c2ccccc2C(=O)O)o1	none (no result: TIM10 inh, NLRP3 yeast inh, tim10-1 inh, tim23-1 inh)
N/C(Cc1ccc(Cl)c(Cl)c1)=N\OC(=O)c1ccc(Br)o1	tim23-1 inh 77 | tim23-1 confirm 80
Cn1nnnc1Sc1ncnc2scc(-c3ccc(Br)cc3)c12	tim23-1 inh 68 (no result: NALP1 inh) | tim23-1 confirm 59
CCOC(=O)C1=CN(Cc2cccc(F)c2)S(=O)(=O)N(C)C1c1ccccc1 (stereo unspecified)	none (no result: NALP1 inh, NLRP3 yeast inh)
COc1ccc(C(C(=O)OC(C)CN(C)C)c2ccccc2)cc1 (stereo unspecified)	none
O=C1CC2c3ccccc3C1C1C(=O)N(CCc3ccccc3)C(=O)C21 (stereo unspecified)	none
Cc1ccc(S(=O)(=O)n2ccc(OC(=O)c3cccs3)n2)cc1	tim23-1 inh 58 | tim23-1 confirm 57
NC(=S)NC1CCS(=O)(=O)C1 (stereo unspecified)	none
O=C(NS(=O)(=O)Oc1ccccc1F)OC[C@@H]1CCCN2CCCCC12 (stereo partly specified)	none
Cc1ccc(S(=O)(=O)c2c(C)nn(C(C)(C)C)c2OC(=O)c2cccs2)cc1	tim23-1 inh 51 | tim23-1 confirm inactive
COC(=O)CC1COc2ccccc2N1S(=O)(=O)c1ccc(Br)cc1 (stereo unspecified)	tim23-1 inh 53.5 | tim23-1 confirm inactive
Cc1cc(C(=O)Nc2ccc(Cl)cc2)c(C)n1-c1ccccc1	tim23-1 inh 56 | tim23-1 confirm 54
O=S(=O)(CCN1CCN(c2ccccc2O)CC1)c1cc(Cl)ccc1Cl	tim23-1 inh 50 (no result: NALP1 inh) | tim23-1 confirm inactive
CC(C)CCNC(=O)CO/N=C/c1ccccc1OC(F)F	none
